Results reported in PubChem BioAssay AID1159580 (chemical genetic matrix, 2015).
About 2,000 (36%) of roughly 5,500 compounds were called active. Another 18% or so got no clear call; they are omitted. Rule as the data show it: active = normalized growth mostly below about 0.91 (no sharp cut-off); inconclusive = no clear call, values can overlap the other calls; inactive = mostly above about 0.92. The list shows a part of the results.

Assay: chemical genetic growth profiling, strain panel (AID 1159580);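 also: tested at 20 µM; growth read once vehicle control cultures reached saturation at 30 °C; 1 = growth at the plate median or of vehicle wells; lower values mean less growth of the strain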
Conditions: S. cerevisiae deletion strains, growth OD

Measured: normalized growth

COc1ccc(-c2cc(=O)c3c(O)cc(O[C@H]4O[C@H](CO[C@@H]5O[C@@H](C)[C@H](O)[C@@H](O)[C@H]5O)[C@@H](O)[C@H](O)[C@H]4O)cc3o2)cc1
inactive: locus YAL013W, strain DEP1, hits give low values 1.01 | locus YAL021C, strain ccr4, hits give low values 1 | locus YAL026C, strain drs2, hits give low values 1.03 | locus YAL030W, strain snc1, hits give low values 1 | locus YBL061C, strain skt5, hits give low values 1 | locus YBR009C, strain hhf1, hits give low values 1 | locus YBR021W, strain FUR4, hits give low values 1 | locus YBR023C, strain chs3, hits give low values 1.01 | locus YBR171W, strain sec66, hits give low values 1.01 | locus YBR229C, strain ROT2, hits give low values 1 | locus YBR231C, strain swc5, hits give low values 1.01 | locus YBR279W, strain paf1, hits give low values 1 | locus YCL011C, strain gbp2, hits give low values 1 | locus YCL016C, strain dcc1, hits give low values 0.989 | locus YCL029C, strain bik1, hits give low values 1.02 | locus YCL061C, strain MRC1, hits give low values 1.01 | locus YCL069W, strain vba3, hits give low values 0.968 | locus YCR088W, strain abp1, hits give low values 1.01 | locus YDL005C, strain med2, hits give low values 1 | locus YDL035C, strain GPR1, hits give low values 1 | locus YDL040C, strain nat1, hits give low values 1.01 | locus YDL074C, strain BRE1, hits give low values 1.03 | locus YDL101C, strain DUN1, hits give low values 1.03 | locus YDL185W, strain tfp1, hits give low values 1.02 | locus YDL192W, strain arf1, hits give low values 1.02 | locus YDR001C, strain nth1, hits give low values 0.998 | locus YDR069C, strain doa4, hits give low values 1.01 | locus YDR101C, strain arx1, hits give low values 1.01 | locus YDR137W, strain rgp1, hits give low values 1.02 | locus YDR159W, strain sac3, hits give low values 1.02 | locus YDR162C, strain NBP2, hits give low values 1.01 | locus YDR195W, strain ref2 1 | locus YDR297W, strain sur2, hits give low values 0.998 | locus YDR318W, strain mcm21, hits give low values 1.01 | locus YDR334W, strain swr1, hits give low values 1 | locus YDR335W, strain msn5, hits give low values 0.992 | locus YDR388W, hits give low values 1.02 | locus YDR392W, strain spt3, hits give low values 1 | locus YDR502C, strain sam2, hits give low values 1.02 | locus YEL003W, strain gim4, hits give low values 1.01 | locus YEL037C, strain rad23, hits give low values 1.01 | locus YEL061C, strain CIN8 (second series), hits give low values 0.995 | locus YEL061C, strain CIN8, hits give low values 1 | locus YER015W, strain faa2, hits give low values 1 | locus YER016W, strain bim1, hits give low values 1 | locus YER110C, hits give low values 1.02 | locus YER111C, strain swi4, hits give low values 1 | locus YER155C, strain BEM2 (second series), hits give low values 1.02 | locus YER155C, strain BEM2, hits give low values 1.01 | locus YER167W, strain BCK2, hits give low values 1.02 | locus YFR010W, strain ubp6, hits give low values 1.01 | locus YGL078C, strain dbp3, hits give low values 1.01 | locus YGL086W, strain mad1, hits give low values 1.03 | locus YGL167C, strain pmr1, hits give low values 0.995 | locus YGL173C, strain kem1, hits give low values 1.02 | locus YGL227W, strain vid30, hits give low values 1.01 | locus YGL240W, strain doc1, hits give low values 1.02 | locus YGL248W, strain PDE1, hits give low values 1.01 | locus YGL253W, strain hxk2, hits give low values 0.986 | locus YGR078C, strain PAC10, hits give low values 1.03 | locus YGR135W, strain pre9, hits give low values 1.01 | locus YGR229C, strain SMI1, hits give low values 1.02 | locus YGR252W, strain gcn5, hits give low values 1.04 | locus YHR013C, strain ard1, hits give low values 1.01 | locus YHR027C, strain rpn1, hits give low values 0.998 | locus YHR030C, strain SLT2, hits give low values 0.992 | locus YHR079C, strain IRE1 (second series), hits give low values 1.01 | locus YHR094C, strain hxt1, hits give low values 1.01 | locus YHR129C, strain ARP1, hits give low values 1.01 | locus YHR142W, strain chs7, hits give low values 0.983 | locus YHR200W, strain rpn10, hits give low values 1.02 | locus YIL066C, strain RNR3, hits give low values 1.01 | locus YIL073C, strain SPO22, hits give low values 1.08 | locus YIL125W, strain kgd1, hits give low values 1.02 | locus YIR030C, strain dcg1, hits give low values 1.02 | locus YJL092W, strain hpr5, hits give low values 0.997 | locus YJL095W, strain BCK1 (second series), hits give low values 1 | locus YJL095W, strain BCK1, hits give low values 1.05 | locus YJL115W, strain asf1, hits give low values 1 | locus YJL129C, strain trk1, hits give low values 1.01 | locus YJL134W, strain LCB3, hits give low values 0.994 | locus YJL154C, strain vps35, hits give low values 0.999 | locus YJL164C, strain tpk1, hits give low values 0.991 | locus YJL166W, strain qcr8, hits give low values 1 | locus YJL168C, strain set2, hits give low values 1.02 | locus YJL187C, strain SWE1 (second series), hits give low values 1.03 | locus YJL187C, strain SWE1, hits give low values 1.01 | locus YJR043C, strain POL32, hits give low values 0.972 | locus YKL009W, strain mrt4, hits give low values 1.04 | locus YKL068W, hits give low values 1.01 | locus YKL085W, strain MDH1 (second series), hits give low values 0.999 | locus YKL085W, strain MDH1, hits give low values 0.999 | locus YKL160W, strain elf1, hits give low values 0.999 | locus YKL190W, strain CNB1, hits give low values 0.994 | locus YKR001C, strain vps1, hits give low values 1.04 | locus YKR026C, strain gcn3, hits give low values 1 | locus YKR091W, strain srl3, hits give low values 1 | locus YLL001W, strain dnm1, hits give low values 0.969 | locus YLL026W, hits give low values 1 | locus YLL041C, strain sdh2, hits give low values 1.01 | locus YLR027C, strain aat2, hits give low values 0.981 | locus YLR039C, strain RIC1, hits give low values 1.06 | locus YLR058C, strain SHM2, hits give low values 1.01 | locus YLR102C, strain apc9, hits give low values 1.02 | locus YLR221C, strain rsa3, hits give low values 1.01 | locus YLR258W, strain gsy2, hits give low values 0.991 | locus YLR262C, strain YPT6 (second series), hits give low values 0.988 | locus YLR262C, strain YPT6, hits give low values 1.1 | locus YLR268W, strain sec22, hits give low values 1.05 | locus YLR320W, strain mms22, hits give low values 1.03 | locus YLR330W, strain CHS5, hits give low values 1 | locus YLR342W, strain FKS1 (second series), hits give low values 1.01 | locus YLR342W, strain FKS1, hits give low values 0.996 | locus YLR357W, strain rsc2, hits give low values 0.996 | locus YLR370C, strain arc18, hits give low values 1 | locus YLR371W, strain rom2, hits give low values 1.02 | locus YLR384C, strain iki3, hits give low values 0.99 | locus YLR418C, strain cdc73, hits give low values 0.994 | locus YML016C, strain PPZ1, hits give low values 1 | locus YML032C, strain rad52, hits give low values 0.998 | locus YML120C, strain ndi1, hits give low values 1 | locus YML124C, strain tub3, hits give low values 1.02 | locus YMR058W, strain fet3, hits give low values 1 | locus YMR078C, strain ctf18, hits give low values 1.02 | locus YMR125W, strain sto1, hits give low values 0.958 | locus YMR129W, hits give low values 0.999 | locus YMR205C, strain PFK2, hits give low values 1 | locus YMR223W, strain ubp8, hits give low values 1.01 | locus YMR231W, strain pep5, hits give low values 1 | locus YMR307W, strain GAS1, hits give low values 1.03 | locus YNL067W, strain RPL9B, hits give low values 1.04 | locus YNL071W, strain lat1, hits give low values 1.01 | locus YNL128W, strain TEP1, hits give low values 1.02 | locus YNL209W, strain ssb2, hits give low values 0.991 | locus YNL233W, strain BNI4, hits give low values 1.04 | locus YNL248C, strain rpa49, hits give low values 1.02 | locus YNL250W, strain rad50, hits give low values 1.02 | locus YNL271C, strain bni1, hits give low values 1.02 | locus YNL298W, strain CLA4, hits give low values 1.02 | locus YNL307C, strain MCK1, hits give low values 1.02 | locus YNL322C, strain KRE1 (second series), hits give low values 1 | locus YNL322C, strain KRE1, hits give low values 1 | locus YNR049C, strain mso1, hits give low values 0.991 | locus YNR052C, strain pop2, hits give low values 1.02 | locus YOL006C, strain TOP1, hits give low values 1.15 | locus YOL012C, strain htz1 1.14 | locus YOL147C, strain pex11, hits give low values 1.01 | locus YOR001W, strain rrp6, hits give low values 1.02 | locus YOR061W, strain CKA2, hits give low values 1 | locus YOR069W, strain VPS5, hits give low values 1.01 | locus YOR070C, strain gyp1, hits give low values 1.02 | locus YOR080W, strain dia2, hits give low values 0.998 | locus YOR083W, strain WHI5, hits give low values 1.01 | locus YOR106W, strain vam3, hits give low values 0.988 | locus YOR136W, strain idh2, hits give low values 1.03 | locus YOR144C, strain elg1, hits give low values 1.01 | locus YOR184W, strain ser1, hits give low values 1.01 | locus YOR265W, strain rbl2, hits give low values 0.998 | locus YOR270C, strain vph1, hits give low values 1.02 | locus YOR290C, strain snf2, hits give low values 0.985 | locus YOR316C, strain cot1, hits give low values 1.01 | locus YPL051W, strain arl3, hits give low values 1.01 | locus YPL078C, strain atp4, hits give low values 1.02 | locus YPL106C, strain sse1, hits give low values 1.01 | locus YPL240C, strain hsp82, hits give low values 0.995 | locus YPL241C, strain CIN2, hits give low values 0.993 | locus YPR119W, strain clb2, hits give low values 1.02 | locus YPR141C, strain kar3, hits give low values 1.01 | locus YPR163C, strain tif3, hits give low values 1.02 | locus YPR167C, strain met16, hits give low values 1.01 | strain wtn01, hits give low values 1.04
